Screening results (PubChem)
HP1b binding inh: HTS for Inhibitors of HP1-beta Chromodomain Interactions with Methylated Histone Tails; AlphaScreen HP1-beta / biotin-H3K9me3 peptide binding; Potency, µM (top dose mostly 114 µM), without a hit: at the top dose activity change, negative = inhibition, usual class: inhibitors; 0.56% of 390,000 active; AID 540317, 2011; further: potency means the concentration at half of the fitted maximal effect; nearly all actives have a fitted effect of over 70% in size
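AlphaScreen: HP1-beta (50 nM) preformed 30 min with biotin-H3(1-18)K9me3 peptide (50 nM) in PBS pH 7.4, 0.01% Tween-20. Compound added for 30 min at RT, then streptavidin donor/nickel chelate acceptor beads (10 ug/mL) for 30 min.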
PI5P4Ka inh: qHTS for Inhibitors of phosphatidylinositol 5-phosphate 4-kinase (PI5P4K). Phosphatidylinositol 5-phosphate 4-kinase type-2 alpha (Homo sapiens), P48426. PI5P4Kalpha enzyme, ADP-Glo luminescence, 60 min; hits give low values. max response, %. 1.2% of 330,000 active. AID 652105, 2013; active means max response of -50% or lower; inconclusive means between -30% and -50%; inactive means -30% or higher; further: value at the top dose of about 77 µM; on the % scale 0 is the no-effect control and ±100 the full control effect
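Reactions run in 0.038 M HEPES pH 7.4, 0.28 mM EGTA, 0.1% CHAPS and 5% DMSO, with PI5P4Kalpha, substrate, compound and 5 microM ATP final, one hour at room temperature. Readout is ADP-Glo luminescence.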
BAZ2B block: qHTS Assay for Inhibitors of BAZ2B | 4.4% of 360,000 active | Potency, µM (highest dose often 114 µM), for the others: at the top dose activity change, negative = inhibition, actives largely listed as inhibitors | AlphaScreen BAZ2B-H3K14Ac peptide displacement | Bromodomain adjacent to zinc finger domain protein 2B (Homo sapiens), Q9UIF8 | AID 504333, 2011; further: potency means the concentration at half of the fitted maximal effect; on the % scale 0 is the no-effect control and ±100 the full control effect; nearly all actives have a fitted effect of over 60% in size
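BAZ2B (50 nM) with biotin-H3(5-23)K14Ac peptide (50 nM) in PBS pH 7.4, 0.01% Tween-20, preformed 30 min, then compound 30 min at room temperature; top concentration 110uM. AlphaScreen streptavidin donor/nickel chelate acceptor beads (10 ug/mL final), 20 min dark, signal read.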
L3MBTL1 block: qHTS Assay for the Inhibitors of L3MBTL1; Lethal(3)malignant brain tumor-like protein 1 (Homo sapiens), Q9Y468; AlphaScreen L3MBTL1–H3K9me1 peptide binding; Potency, µM (highest dose often 57.1 µM), for the others: at the top dose activity, negative = inhibition, actives largely listed as inhibitors; 0.66% of 230,000 active; AID 485360, 2010; further: potency means the concentration at half of the fitted maximal effect; on the % scale 0 is the no-effect control and ±100 the full control effect; nearly all actives have a fitted effect of over 60% in size
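Read-out is AlphaScreen signal from streptavidin donor and nickel chelate acceptor beads (10 ug/mL final each) bridging L3MBTL1 (50 nM) and biotinylated K9-monomethylated H3(1-15) peptide (75 nM), after 30 min compound exposure at room temperature.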
JMJD2A Tudor inh: qHTS Assay for Inhibitors of JMJD2A-Tudor Domain; Lysine-specific demethylase 4A (Homo sapiens), O75164; AlphaScreen JMJD2A-Tudor / H3K4me3 peptide binding; Potency, µM (top dose mostly 114 µM), for inactives: at the top dose activity change, negative = inhibition, usual class: inhibitors; 4.4% of 390,000 active; further: potency means the concentration at half of the fitted maximal effect; on the % scale 0 is the no-effect control and ±100 the full control effect; nearly all actives have a fitted effect of over 50% in size
G9a block: qHTS Assay for Inhibitors of Histone Lysine Methyltransferase G9a | Potency, µM (top dose mostly 102 µM), inactives show at the top dose activity, negative = inhibition, actives largely listed as inhibitors | Histone-lysine N-methyltransferase EHMT2 (Homo sapiens), Q96KQ7 | G9a H3K9 monomethylation, AlphaScreen, 2 h | 8.8% of 350,000 active; further: potency means the concentration at half of the fitted maximal effect; on the % scale 0 is the no-effect control and ±100 the full control effect; nearly all actives have a fitted effect of over 75% in size
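Readings reflect AlphaScreen signal from monomethyl-H3K9 antibody detection. HMT at 20 nM; substrate b-H3K9 500 nM; cofactor SAM 20 uM; 2 h RT reaction; compounds tested as titrations in qHTS with 15 min preincubation.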
ADP-Glo counter: qHTS for Inhibitors of PI5P4K: ADP-Glo counter assay; 1,100 tested, under 10 active; Potency, µM (highest dose often 76.9 µM), for inactives: at the top dose activity change, negative = inhibition, hits mostly inhibitors; shares compounds with PI5P4Ka inh; ADP-Glo detection counter-screen, luciferase luminescence, no enzyme
Active calls of the source: *; [ ] = remark or other dose. Only some compounds are listed: those with a hit (about 11% of all), similar ones and a draw of the others. Unless noted, the call rests on the fitted dose curve; in most records, active means well fitted curve in the direction sought with a large enough effect; inconclusive means small, poorly fitted or top-dose-only effect, or another doubt; inactive means no such curve, though single readings can be large; an effect the other way counts as inactive or inconclusive.

How did CC(=O)Nc1cccc(-c2ccnc3c2CC(C(=O)NCc2ccco2)O3)c1 (centres undefined) do in these assays?
PI5P4Ka inh: -50*; ADP-Glo counter: 5%

Results for CCc1ccc(CNC(=O)CN2C(=O)C3CCCCN3c3ccc(C(=O)N4CCCC4)cc32)cc1 (centres undefined) ?
HP1b binding inh: 18%[57 µM]; BAZ2B block: -15%; JMJD2A Tudor inh: -14%; G9a block: -51%[59 µM]

How did CC(C)(C)CC(C)(C)c1cc(Cc2cc(C(C)(C)CC(C)(C)C)cc(-n3nc4ccccc4n3)c2O)c(O)c(-n2nc3ccccc3n2)c1 do in these assays?
G9a block: 2%[12.7 µM]

Results for OCCCNc1cc(-c2ccnc(Nc3cccc(Cl)c3)n2)ccn1 ?
HP1b binding inh: 29%; PI5P4Ka inh: -51*; BAZ2B block: -10%; JMJD2A Tudor inh: -27%; G9a block: 4%[12.7 µM]; ADP-Glo counter: 5%

How did COc1ccc(NC(=O)CN(C)C(=O)c2cccc(-n3cccc3)c2)cc1 do in these assays?
HP1b binding inh: 25µM*; PI5P4Ka inh: -62*; BAZ2B block: 11µM*; L3MBTL1 block: 10µM*; JMJD2A Tudor inh: 22µM*; G9a block: 45µM*; ADP-Glo counter: -3%

Results for CCc1cc(=O)oc2cc(C)c(CN3CCCCC3)c(O)c12 ?
HP1b binding inh: -32%; PI5P4Ka inh: -64*; BAZ2B block: 20µM*; L3MBTL1 block: 13µM*; JMJD2A Tudor inh: 56µM*; G9a block: -25%[59 µM]; ADP-Glo counter: -2%

What do the screens show for `CN(C)C=NC(=O)c1cc2c(n(-c3ccccc3)c1=O)CC(C)(C)CC2=O`?
HP1b binding inh: 24%; BAZ2B block: 2%; JMJD2A Tudor inh: -12%; G9a block: -8%[59 µM]

Results for Cc1nn(-c2ccccc2)c2nc(=O)n(-c3ccccc3)cc12 ?
HP1b binding inh: inconclusive; BAZ2B block: 3%; L3MBTL1 block: 0%; JMJD2A Tudor inh: inconclusive; G9a block: 11%[59 µM]; ADP-Glo counter: 0%

How did Cc1ccc(CN2CCN(C3CCN(C(=O)c4ccccc4)CC3)C(=O)C2=O)cc1 do in these assays?
HP1b binding inh: 19%; BAZ2B block: -1%; JMJD2A Tudor inh: 4%; G9a block: 7%[59 µM]

Results for COc1cc(/C=C/C(=O)NC(=O)c2ccccc2O)ccc1O ?
HP1b binding inh: 11%; PI5P4Ka inh: 0; BAZ2B block: -20%; JMJD2A Tudor inh: -12%; G9a block: 25%

How did C(=N\Nc1nc2ccccc2[nH]1)/c1ccccc1 do in these assays?
HP1b binding inh: 30%; PI5P4Ka inh: 0; BAZ2B block: -22%; L3MBTL1 block: -2%; JMJD2A Tudor inh: -17%; G9a block: -12%[12.7 µM]

What do the screens show for `Cc1cccc(OCCNc2ncccc2[N+](=O)[O-])c1`?
PI5P4Ka inh: 28

Results for C#CCOCCOCCOCCNc1nc(N2CCN(C(=O)C([C@@H](C)O)n3cc([C@@H](N)CCCCN)nn3)CC2)nc(N2CCN(C(=O)[C@H](CCC(=O)O)n3cc([C@@H](N)CCCCN)nn3)CC2)n1 (some centres undefined) ?
HP1b binding inh: 41%; PI5P4Ka inh: 3; L3MBTL1 block: -6%; JMJD2A Tudor inh: inconclusive

What do the screens show for `Cc1ccccc1NC(=S)Nn1cnnc1`?
HP1b binding inh: inconclusive; PI5P4Ka inh: -25; BAZ2B block: inconclusive; JMJD2A Tudor inh: -25%

What do the screens show for `Cc1cc(Nc2cccc(C)c2C)n2cnnc2n1`?
HP1b binding inh: 51%; BAZ2B block: -18%; JMJD2A Tudor inh: 1%; G9a block: inconclusive

Results for CCCNC(=O)C1(C)CCCN(C(=O)c2cc(C)nn2C(C)(C)C)C1 (centres undefined) ?
PI5P4Ka inh: -71*; ADP-Glo counter: 2%

What do the screens show for `COCCN(C(=O)COC(=O)Cc1coc2cc3c(cc12)CCC3)c1c(N)n(Cc2ccccc2)c(=O)[nH]c1=O`?
HP1b binding inh: inconclusive; PI5P4Ka inh: -50*; BAZ2B block: 50µM*; L3MBTL1 block: inconclusive; JMJD2A Tudor inh: 45µM*; G9a block: 40µM*; ADP-Glo counter: -5%

What do the screens show for `CC(=O)Nc1ccc(S(=O)(=O)NCC2CCC(C(=O)NCCc3ccc(C)cc3)CC2)cc1` (centres undefined)?
HP1b binding inh: 32%; BAZ2B block: 14%; JMJD2A Tudor inh: -15%; G9a block: 0%[59 µM]

How did Cc1nc2ccccc2nc1OCC(=O)NCc1ccc2c(c1)OCO2 do in these assays?
HP1b binding inh: -11%; PI5P4Ka inh: -62*; BAZ2B block: -5%; L3MBTL1 block: -2%; JMJD2A Tudor inh: inconclusive; G9a block: 6%; ADP-Glo counter: -14%

What do the screens show for `CCOC(=O)C1=C(N)N(c2ccccc2)C(=O)C1`?
HP1b binding inh: inconclusive; PI5P4Ka inh: -58*; BAZ2B block: -3%; JMJD2A Tudor inh: 3.5µM*; G9a block: 17%[12.7 µM]; ADP-Glo counter: -5%

Results for COc1cc(OC)c(C2CC(=O)N3CN(c4ccc(C)cc4)CSC3=C2C#N)cc1OC (centres undefined) ?
HP1b binding inh: inconclusive; PI5P4Ka inh: -77*; BAZ2B block: inconclusive; L3MBTL1 block: -5%; JMJD2A Tudor inh: 4.5µM*; G9a block: -21%[2.33 µM]; ADP-Glo counter: -5%

Results for O=C(Nc1cccc2cccnc12)c1csc(COCCO)n1 ?
PI5P4Ka inh: -28; ADP-Glo counter: -7%

Results for Cc1ccc(C)c2[nH]c(=O)c(CCNC(=O)c3ccc(S(=O)(=O)N4CCOCC4)cc3)cc12 ?
HP1b binding inh: 18%; PI5P4Ka inh: -57*; BAZ2B block: -6%; JMJD2A Tudor inh: -14%; G9a block: -3%; ADP-Glo counter: -7%

What do the screens show for `Cc1cccc(NC(=O)CNC(=O)c2cccc(-n3cccc3)c2)c1C`?
HP1b binding inh: inconclusive; PI5P4Ka inh: -80*; BAZ2B block: 14µM*; L3MBTL1 block: 3.5µM*; JMJD2A Tudor inh: 14µM*; G9a block: 35µM*; ADP-Glo counter: -10%
